Measurements reported in PubChem BioAssay AID2551 (National Center for Advancing Translational Sciences (NCATS), 2010).
“And” between values parts separate entries of the source, which are not always exact repeats. Equal values may be shown once. Among all 310,000 compounds or so, about 17,000 (5.5%) were called active. Not shown: some 11% with an inconclusive outcome. The call rests on the fitted dose curve; in most records, active means well fitted inhibition curve with a large enough effect; inconclusive means small, poorly fitted or top-dose-only effect, or effect the other way; inactive means no such curve, though single readings can be large or run the other way. The full list was thinned out, with actives kept by preference. More than one record can exist for a structure, and the calls need not agree.

Each compound was assayed against Nuclear receptor ROR-gamma (Mus musculus) (UniProt P51450) (assay: qHTS for inhibitors of ROR gamma transcriptional activity). Conditions: Drosophila S2 Gal4-RORgamma UAS-luciferase reporter, 20 h; series mostly up to 53.6 µM; activity change, negative = inhibition: at the top concentration.
Sequence of Nuclear receptor ROR-gamma (Mus musculus) (P51450 whole entry, looked up, the tested form may be a part): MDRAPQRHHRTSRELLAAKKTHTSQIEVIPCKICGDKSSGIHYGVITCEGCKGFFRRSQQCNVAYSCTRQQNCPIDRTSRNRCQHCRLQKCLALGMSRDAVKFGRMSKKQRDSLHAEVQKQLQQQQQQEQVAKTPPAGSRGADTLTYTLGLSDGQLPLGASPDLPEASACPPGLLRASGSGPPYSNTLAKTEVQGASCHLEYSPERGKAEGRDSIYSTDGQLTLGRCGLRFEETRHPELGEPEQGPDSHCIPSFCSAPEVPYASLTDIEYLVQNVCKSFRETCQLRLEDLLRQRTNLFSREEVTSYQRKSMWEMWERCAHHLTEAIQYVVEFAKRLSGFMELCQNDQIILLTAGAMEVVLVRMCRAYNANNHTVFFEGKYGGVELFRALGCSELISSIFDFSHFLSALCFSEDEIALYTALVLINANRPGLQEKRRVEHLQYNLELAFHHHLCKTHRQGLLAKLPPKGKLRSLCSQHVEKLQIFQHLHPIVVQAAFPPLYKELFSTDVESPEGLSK
Source text: NIH Molecular Libraries Probe Production Network [MLPCN] NIH Chemical Genomics Center [NCGC] MLPCN Grant: R03 DA026211-01 Assay Provider: Dan Littman, New York University Assay Overview: The retinoic acid-related orphan receptor (ROR) gamma is a transcription factor that has a central role in the differentiation of Th17 cells, a subset of T helper cells that secrete the inflammatory cytokines IL-17, IL-17F, and IL-22. Th17 cells have been implicated in graft versus host disease, autoimmune disease and asthma. ROR gamma is induced in naive T helper cells in the presence of TGF-beta combined with IL-6, IL-21, or IL-23, and thereafter directs the expression of the Th17 lineage cytokines. To study the mechanism of action of ROR gamma, an insect cell-based assay was screened. This Drosophila Schneider cell line was stably transfected with two vectors: a gene expressing a fusion of the Gal4 DNA binding domain and ROR gamma transactivation domain under the control of the metallothionine promoter and a Photinus luciferase reporter regulated by the Gal4 binding site enhancer, UAS. […] Small molecule inhibitors of ROR gamma activity are detected by a decrease in luciferase reporter activity.
Assay Protocol Summary: For screening, 600 cells in 4 uL/well were dispensed into white solid 1536-well plates (Grenier) using a solenoid-based dispenser. Following transfer of 23 nL compound or DMSO vehicle by a pin tool, the plates were incubated 1 hr at ambient temperature, and 1 uL/well copper sulfate (700 uM final concentration) was added. The plates were centrifuged 15 s at 1000 RPM and incubated 20 hr at ambient temperature. After addition of 1.5 uL Photinus luciferase detection reagent, the plates were incubated 10 min at ambient temperature and then read by an ViewLux (Perkin Elmer) to detect luminescence. Keywords: NIH Roadmap, MLPCN, MLI, MLSMR, qHTS, NCGC, qHTS, nuclear hormone receptor, retinoic acid-related orphan receptor, ROR gamma
Further: nearly all actives have a fitted effect of over 60% in size.
On the % scale 0 is the no-effect control and ±100 the full control effect; potency means the concentration at half of the fitted maximal effect.

Activity change, negative = inhibition, inactive:
COc1ccc(CCNC(=O)Cc2ccc(C)cc2)cc1OC -20.3%
O=C(NCc1cccs1)c1ccc(Br)o1 5.95%
CCN(CC)C(=O)N(CC)Cc1ccccc1 -2.25%
Cc1ccc(NC(=O)c2cccnc2C(=O)Nc2ccc(C)cc2)cc1 33.9%
CN1C(=O)[C@H]2[C@@H](C3CC3)N3C(=O)CN(Cc4ccccc4)C(=O)[C@@]3(C)[C@H]2C1=O -0.788%
Cc1ccc(CCNC(=O)c2ccc3nc4ccccc4c(=O)n3c2)cc1 2.06%
Cc1cc(C(F)F)nn1CC(=O)NC1CCCCCC1 0.595%
Cc1cc(Cl)ccc1OCCCC(=O)NCc1ccccn1 16.2%
CCN(C(=O)C1CCCN(c2nc(-c3ccc(OC)cc3)no2)C1)c1ccc(OC)cc1 (stereo not drawn) 38.9%
OCCNc1nc2ccccc2[nH]1 -8.36%
O=C1CCC(C(=O)N2CCN(c3ccccc3Cl)CC2)CN1CC1CCCCC1 (stereo not drawn) 34.9%
COc1ccc(N(C)C(=O)C2CCN(S(=O)(=O)c3cccc4nsnc34)CC2)cc1 6.09%
COc1ccccc1NC(=O)[C@H](COCc1ccccc1)NC(=O)OC(C)(C)C -0.0777%
COc1ccc(-c2nc(SCC(=O)N3CCCC3)n[nH]2)cc1 29.5%
CC1CCN(C(=O)c2ccccc2NC(=O)Cc2ccccc2)CC1 18.3%
O=C(C1CC(=O)N(c2ccc(F)cc2)C1)N1CCN(c2ccccc2)CC1 (stereo not drawn) 0.455%
Cc1cc2c(cc1S(=O)(=O)NCc1ccc(Cl)cc1)OCC(=O)N2 6.35%
COc1cc(/C(=C/c2ccccc2)c2ccccc2)c2c(c1)oc1ccccc12 16.7%
O=C(CN(CC1CCCO1)C(=O)CNS(=O)(=O)c1ccc(Cl)cc1)NCc1ccccc1 (stereo not drawn) 0.565%
COC(=O)c1cc(CNC(=O)CC(C)c2ccccc2)ccc1OC (stereo not drawn) 10.8%
Cc1cccc(NC(=O)Cc2ccc(Br)cc2)n1 37.9%
CC(C)CCn1c(=O)c2c(nc3n2CCCN3Cc2ccccc2)n(C)c1=O 39.1%
CC(NC(=O)C(=O)N/N=C/c1ccc(Cl)cc1)c1ccccc1 (stereo not drawn) 19.8%
CCCOc1ccc(CNC(=O)C2CCN(c3nn4c(=O)cc(C)nc4s3)CC2)cc1 -8.37%
CN(C)S(=O)(=O)c1cccc(NC(=O)Cc2ccsc2)c1 16.2%
Cc1ccc(-c2nc(-c3ccncc3)no2)c(C)c1 -32.9%
C/C(CC(=O)Nc1ccc(C)cc1C)=N\NC(=O)C(C)C -36.6%
COC(=O)[C@]1(S(=O)(=O)c2ccccc2)C[C@@H]2ON=C(c3ccc(OC)cc3)[C@@H]2C1 2.22%
O=S(=O)(c1cc(Cl)ccc1Cl)N1CCN(Cc2ccco2)CC1 19.3%
Cc1nc2ccc(NC(=S)N3CCC(C)CC3)cc2nc1C 18.1%
Cc1ccnc(NC(=O)c2ccoc2C)c1 -20.2%
Cc1ccc(Cl)cc1NC(=O)c1ccccn1 -15.2%
OC(c1nc2ccccc2[nH]1)C(O)C(O)C(O)c1nc2ccccc2[nH]1 (stereo not drawn) 20.1%
O=C(NC1CCCCC1)c1cc([N+](=O)[O-])ccc1N1CCOCC1 -0.845%
CN(c1ccccc1)S(=O)(=O)c1cc(C(=O)OCC(=O)N2CCN(C(=O)c3ccco3)CC2)ccc1Cl 11.3%
O=C(NCc1ccc(Cl)cc1)NCc1ccc(Cl)cc1 -23.1%
COc1ccc(/C=C(\C#N)c2c[nH]c3ccccc23)cc1 -6.22%
Cc1cc(C)cc(NC(=S)NCCCN2CCOCC2)c1 -41.7%
Cc1cccc(C(=O)O)c1 -7.78%
COc1ccc(C(CNCC(=O)Nc2ccccc2F)N(C)C)cc1 (stereo not drawn) -0.678%
Brc1ccccc1CN1CCC(Cc2ccccc2)CC1 15.2%

Potency, active:
CCCCCC(=O)NC(=S)NNC(=O)c1ccc([N+](=O)[O-])cc1 14.1 µM
CC1=CC(C)(C)NC(=S)N1c1ccccc1 3.16 µM
S=c1[nH]nc(-c2cccnc2)n1/N=C/C(Cl)=C\c1ccccc1 8.91 µM
C=CCn1c(=S)[nH]c2nc3c(cc2c1=O)COC(C)(C)C3 3.98 µM
CSCc1nnc(NC(=O)c2ccc(S(=O)(=O)N3CCCCC3C)cc2)o1 (stereo not drawn) 1 µM
Cc1ccc(O)c(/C=N/NC(=O)COc2ccc3c(C)cc(=O)oc3c2)c1 2.51 µM
Cc1scc(C(=O)NNC(=S)NCc2ccccc2)c1C 2 µM
COC(=O)c1cccnc1NC(=S)NC(C)C 1.78 µM
CCc1ccc(-c2nn(-c3ccccc3)cc2CSC(=N)N)cc1 11.2 µM
Cc1ccc(NC(=S)NC(=O)c2ccc(-c3ccccc3)cc2)c(C)c1 4.47 µM
Cc1ccc(/C=N/NC(=O)C2=NNC(c3ccccc3)(c3ccccc3)C2)c(O)c1 1.26 µM

Potency, inactive and 1 µM (active):
COc1ccccc1OCCNCC(O)COc1cccc2[nH]c3ccccc3c12 (stereo not drawn)
